D1 PAM – enhances dopamine response at the human D1 receptor. hit rate 0.036% among 360,000. HEK293 TREx D1 cells, calcium flux, dopamine EC20 potentiation. potentiation, % at 10 µM. AID 504651. P21728; in the data active means potentiation above about 30%
TRHR agonist – activates the human TRH receptor; hit rate 0.18% among 360,000; activation, % at 2 µM; TRHR cells, calcium flux fluo-8, FDSS agonist mode; AID 493084; P34981
Target sequence (P34981 whole entry, looked up): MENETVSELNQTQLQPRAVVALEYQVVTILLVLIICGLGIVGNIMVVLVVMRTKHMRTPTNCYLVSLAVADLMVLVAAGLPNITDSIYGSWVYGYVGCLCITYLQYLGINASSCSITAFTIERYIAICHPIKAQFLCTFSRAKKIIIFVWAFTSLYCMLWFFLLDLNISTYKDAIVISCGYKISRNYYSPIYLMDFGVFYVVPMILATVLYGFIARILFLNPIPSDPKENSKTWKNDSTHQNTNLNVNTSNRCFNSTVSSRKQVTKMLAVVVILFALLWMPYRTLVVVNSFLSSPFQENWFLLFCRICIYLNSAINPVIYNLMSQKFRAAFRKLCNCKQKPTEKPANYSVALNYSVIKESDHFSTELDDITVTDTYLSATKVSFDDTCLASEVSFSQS
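Fluo-8-loaded TRHR cells; 10 s baseline, compound added, kinetic Ca2+ fluorescence read 1/s, agonist mode.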
D1 ag – activates the human D1 dopamine receptor; P21728; HEK293 T-REx D1 cells, calcium flux, agonist mode; AID 504660; hit rate 1% among 360,000; activation, % at 2 µM
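Inducible HEK293 T-REx D1 cells, force-coupled to calcium signalling, were plated at 4000 cells/well with tetracycline and held overnight at 30 C. After no-wash calcium dye loading, compound-evoked calcium rise over 180 s flagged agonists.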
D1 antagonist – antagonists of human D1 dopamine receptor. P21728. HEK293 TREx D1 cells, calcium flux, dopamine EC80; hits give low values. activity change, negative = inhibition, % at 10 µM. hit rate 3.2% among 360,000. AID 504652; in the data active means activity change below about -30%
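Inducible Hek293 Trex D1 cells (tetracycline, overnight, 30 C). Calcium dye 30–90 min RT. Antagonist mode: EC80 dopamine added after 180 s compound read.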
TRHR enhancer – allosteric enhancers of human TRH receptor; hit rate 0.66% among 360,000; AID 493056; TRHR cells, fluo-8 calcium fluorescence, EC20 TRH enhancement; enhancement, % at 2 µM; P34981; in the data active means enhancement above about 30%
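TRHR-expressing cells loaded with fluo-8 calcium dye were read kinetically (ex 480/em 530) during compound addition, then stimulated with an EC20 of TRH (10 nM final). Enhancement of the Gq-mediated intracellular calcium response was scored.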
GRP78 ERSR act – induces the endoplasmic reticulum stress response in human glioma cells. hit rate 0.02% among 420,000. Potency, µM, usual class: activators. U87-MG GRP78 promoter luciferase reporter, 16 h. AID 602332; active means well fitted activation curve with a large enough effect; inconclusive means small, poorly fitted or top-dose-only effect; inactive means no such curve, though single readings can be large or run the other way; further: series mostly up to about 76 µM; nearly all actives have a fitted effect of over 35% in size
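Stably transfected U87-MG glioma cells carrying a GRP78-based luciferase sensor; 16 h compound incubation. Luminescence end-point read 10 min after Bright-Glo addition at room temperature.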
Hits are given with their value; – = inactive; ? = inconclusive; · = no result given. A selection: hits, their analogues and other compounds. The true share with any hit is near 4%. Unless noted, no stated cut-off is given here; in the data, active means activation above about 30%; inactive means the rest.

SMILES | D1 PAM | TRHR agonist | D1 ag | D1 antagonist | TRHR enhancer | GRP78 ERSR act
CCOC(=O)C1CCN(c2nc3ccccc3nc2C(C#N)C(=O)OC(C)C)CC1 (configuration not stated) | – | – | – | – | – | –
COc1ccc(SCCN2CC[C@@H](C(C)(C)C)CCC2=O)cc1 | – | – | – | · | – | –
CCCCCCCC#Cc1ccccc1C(NC(=O)OC)C(C(=O)OC)C(=O)OC (configuration not stated) | · | · | · | · | · | –
O=c1c(-c2ccc(O)cc2)coc2cc(O[C@@H]3O[C@H](CO)[C@H](O)[C@H](O)[C@H]3O)ccc12 | · | · | · | · | · | –
COc1ccc(NC(=O)Nc2ccc(F)cc2)cn1 | – | – | – | – | – | –
O=C(NCCc1ccccc1)C(=O)Nc1nccs1 | – | – | 32.6 | – | – | –
CCCN1C(=O)/C(=C/c2c(N3CCNC(=O)C3CC(=O)OCC)nc3c(C)cccn3c2=O)SC1=S (configuration not stated) | – | 68 | 216 | – | – | –
CCOC(=O)/C(=C\C=C1/Sc2cc(OCC)c(OCC)cc2N1CC)C(C)=O | – | 159.5 | 329.2 | -43.4 | – | –
COc1ccc(-c2cc(C)no2)cc1S(=O)(=O)NCCCN(C)Cc1ccccc1 | – | – | – | – | – | –
Cc1occc(=O)c1OC(=O)Nc1ccc(Cl)c(Cl)c1 | – | – | – | -47 | – | –
Cc1cc(F)ccc1S(=O)(=O)Nc1ccc2oc3c(c2c1)CC(C)CC3 (configuration not stated) | – | – | 37 | – | – | –
COc1ccc(C(=O)O)cc1NC(=S)NC(=O)/C=C/c1ccc(C(C)C)cc1 | – | – | – | – | 32.2 | –
Cc1ccc(CONC(=O)c2ccc(C)cc2)cc1 | – | – | – | -30 | – | –
Cc1ccc(S(=O)(=O)/N=C2/NC(=O)/C(=C\c3cc(Br)cc(Br)c3O)S2)cc1 | – | 118 | 276 | -52 | – | –
COc1ccc([C@H]2CC(=O)C=C(c3cccc4c3sc3ccccc34)C2)cc1OC | – | – | – | -36 | – | –
N#Cc1ccsc1NC(=O)c1cccc([N+](=O)[O-])c1 | – | – | – | – | – | –
CCOC(=O)c1cnc2c(C)cc(Cl)cc2c1NCCCN1CCOCC1 | – | – | – | -35.0 | – | –
CCOc1cc2c(cc1C(C)(C)C)NC(=O)CS2 | – | – | – | -85 | – | –
N#Cc1c(-c2ccccc2)cc(C2CC2)nc1SCC(=O)O | – | – | – | – | – | –
FC(F)(F)c1cc(-c2ccco2)nc(NCc2ccccc2)n1 | – | – | – | – | – | –
Cc1cccc(N2CCN(S(=O)(=O)c3c(C)[nH]c(C)c3C(=O)N3CCCC3)CC2)c1C | – | – | – | – | – | –
CCS(=O)(=O)c1nc(S(=O)(=O)c2ccc(C)cc2)c(NCCN2CCOCC2)s1 | – | – | – | – | – | –
Cc1ccc(OCC(=O)Nc2ccccc2-c2ccccc2NC(=O)COc2ccc(C)cc2)cc1 | – | – | – | – | – | –
CC(C)Cn1c(N)c(C(=O)COC(=O)C2CCCCC2)c(=O)n(C)c1=O | – | – | – | -38 | – | –
Cc1cc(-c2ccc(C)c(S(=O)(=O)NCCCN3CCN(c4ccccc4)CC3)c2)on1 | – | – | – | -77.3 | – | –
SMILES | D1 PAM | TRHR agonist | D1 ag | D1 antagonist | TRHR enhancer | GRP78 ERSR act
COc1ccc(NC(=O)NNC(=O)COc2ccc3ccccc3c2)cc1OC | – | – | – | -49 | – | –
COc1ccc(C(=O)C(CCC(CNC(C)(C)C)C(=O)c2ccc(OC)cc2)CNC(C)(C)C)cc1 (configuration not stated) | – | – | – | -37.1 | – | –
Cc1oc(-c2ccc(Cl)cc2)nc1CN1CCC(C(=O)NCCCN2CCCC(C)C2)CC1 (configuration not stated) | – | – | – | -30 | – | –
CC1CCC(NC(=O)COc2ccccc2C(N)=O)CC1 (configuration not stated) | – | – | – | – | – | –
O=C(Nc1ccc(-c2nc3ccccc3s2)cc1)c1cc(-n2cnnc2)ccc1Cl | – | – | – | -42 | – | –
O=C(NCCCN1CCCC1=O)c1ccc(NS(=O)(=O)c2ccc(F)cc2)cc1 | – | – | – | – | – | –
Cc1cccc(NC(=S)NC2CC3CCCC(C2)N3Cc2ccco2)c1 (configuration not stated) | – | – | – | – | – | –
COc1ccc(N2CCN(CCNC(=O)Nc3cc(Cl)ccc3OC)CC2)cc1 | – | – | 44.4 | – | – | –
COc1ccc(C(=O)CCN2CCN(c3ccccc3OC)CC2)cc1 | – | – | – | -46.1 | – | –
c1ccc(COc2ccc(OCCCn3cncn3)cc2)cc1 | – | – | – | – | – | –
Cc1ccc(S(=O)(=O)N(C)CCCC(=O)Nc2ccc(C)cc2C)cc1 | – | – | – | -52 | – | –
Fc1ccc(-c2cc(C(F)(F)F)nc(NCc3ccccc3)n2)cc1 | – | – | 36.1 | – | – | –
CCc1ccc(-c2nc(CN3CCC(C(=O)NCCc4ccc(OC)c(OC)c4)CC3)c(C)o2)cc1 | – | – | 30 | – | – | –
COc1ccc(OCC2Cc3c(-c4ccccc4)nc4c(c3CO2)CN(CCOc2ccccc2)CC4)cc1 (configuration not stated) | · | · | · | · | · | –
Cc1c(NC(=O)C(C)OC(=O)COc2ccccc2)c(=O)n(-c2ccccc2)n1C (configuration not stated) | – | – | – | – | – | –
O=c1nc(/C=C/c2ccc(-c3ccc(F)cc3)o2)cc(C(F)(F)F)[nH]1 | – | – | 98 | – | – | ·
C1=Cc2ccccc2/C1=C\c1cccc(/C=C2\C=Cc3ccccc32)c1 | · | · | · | · | · | –
CCC1=C(c2ccc(C)cc2)S(=O)(=O)N=C1N1CCC(C(=O)NCc2ccc(C)cc2)CC1 | – | – | – | -39 | – | –
C#CC(C)OC(=O)Nc1cccc(Cl)c1 (configuration not stated) | · | · | · | · | · | –
CC1(c2ccccc2)NC(=O)N(CC(=O)Nc2ccccc2N2CCCC2)C1=O (configuration not stated) | – | – | 38.5 | – | – | –
Cc1ccc(C(=O)Nc2cccc(-c3nc(CNC(=O)c4ccc5ccccc5n4)c(C)o3)c2)s1 | · | · | · | · | · | –
COc1ccccc1CNC(=O)c1cn(C)c2ccc(S(=O)(=O)N(C)C3CCCCC3)cc2c1=O | – | – | – | -36.7 | – | –
COc1ccc(C(=O)c2c(C)c3ccccc3n2CC(O)CNC(C)C)cc1 (configuration not stated) | – | – | 60 | – | – | ?
CCc1cc2cc(C)ccc2nc1SCC(=O)NNC(=O)c1ccco1 | · | – | 33.9 | – | – | –
COC(=O)Cc1c(C)nc2nc(NCc3ccc(Br)cc3)[nH]n2c1=O | – | – | – | – | – | –
SMILES | D1 PAM | TRHR agonist | D1 ag | D1 antagonist | TRHR enhancer | GRP78 ERSR act
O=C(O)Cn1c(=O)n(Cc2ccccc2)c2ccccc21 | – | – | – | – | – | –
CC(=O)Oc1c(C)cc(Cl)cc1C(=O)Nc1ccc([N+](=O)[O-])cc1Cl | – | – | 33.7 | – | – | –
CCCCCC(O)CCc1n[nH]c(=S)n1-c1ccccc1 (configuration not stated) | – | – | – | – | – | –
Cc1ccc(OCC(=O)N2CCc3ccccc32)c([N+](=O)[O-])n1 | – | – | – | – | – | –
Cc1cc(C)n2nc(C(=O)NCC3Cc4cccc(-c5ccc(S(C)(=O)=O)cc5)c4O3)cc2n1 (configuration not stated) | · | · | · | · | · | –
COC(=O)c1ccc(NC(=S)NC2c3ccccc3CC2O)cc1 (configuration not stated) | – | – | – | – | – | –
Cc1ccc(NC(=O)NCCCN2CCCC2=O)cc1C | – | – | – | – | – | –

Screens as filed in PubChem.
